Experimental data reported in PMC12136788.
Substitutions are numbered along the chain they refer to. Whole data set: some 5,800 sequences, median “enrichment r” near 0.54, cut for the highest 2% near 16. Shown is part of a subset that was picked to be rich in the highest values.

B1: ENSG00000136451:be:win_1501|CDS_3pUTR|ENSG00000136451|bound_else_gene|NA|bound_elsewhere_windowed (ssRNA)
RNA: GGGAGUUCUACAGUCCGACGAUCGCAAUGAGACCUGUAGAGAGCAUGCCUUUCUUGCCCCAAGCUUUGCCUACAUCACCGCCUUGGUAAACAGUAUUAUAAAAUCAAAAUAUGGGUAAAAGUAAAUAUUUACCAGCAACUUAACAACAGAGGAUUGAGCAUCA
B2: chr8:41262032:41262394:-|3pUTR|ENSG00000104332|msi1|total|mutant (ssRNA)
RNA: GGGAGUUCUACAGUCCGACGAUCGGCCGUUCUGACCUGUUGCCAGCAGAUACACAGGACAUGGAUGAAAUUCCCGUUUCCUCCCGUUUCUUCCUGCCGUACUCCUCUUUCCGAUCCUAAGUCUCUUACAAAAGCUUUGAAUACCAACAGAGGAUUGAGCAUCA
B3: chr1:6522505:6522606:-|3pUTR|ENSG00000162408|msi1|FALSE|unique (ssRNA)
RNA: GGGAGUUCUACAGUCCGACGAUCCUGGGAUUACAGGCGUGAGCCACUGCGCCUGGCCUGAAGCUAUUCUUUACAAAAGCUCUUAGUUUUUGUUUGUUUGUUUGUUUUUUUCUUUUGCGACGGACUCUCUGUCGCCAAGGCUGGCAACAGAGGAUUGAGCAUCA
B4: chr12:95077336:95077437:-|3pUTR|ENSG00000180263|msi1|FALSE|unique (ssRNA)
RNA: GGGAGUUCUACAGUCCGACGAUCUCCUCAUUGACCCAUCCGCAUCUCUGUUUAUCCAAGACUUCUCUGUGAUAGCUGACCCUUAGUCUUUCUCUCCCCUAUUCCUCCAGACUAGAUCCUGUCUCCUUCCUGCAGCCCCGACACCAACAGAGGAUUGAGCAUCA
B5: chr2:121605696:121605828:-|CDS|ENSG00000074054|unk|total|mutant (ssRNA)
RNA: GGGAGUUCUACAGUCCGACGAUCGACCGACUAUUUCUCAGACAAACAGAAGUCUGCUGACCUUGAGCAUGACCAGACCAUGUCCGAUAAACUUGUGGAUGGACUUGCUACCUCUUGGGUGAACUCCCGCAAUUACAAGGUAAGCAACAGAGGAUUGAGCAUCA
B6: chr10:24583932:24584033:-|3pUTR|ENSG00000107863|unk|total|mutant (ssRNA)
RNA: GGGAGUUCUACAGUCCGACGAUCAACAAAAGUGCCUCAUCAUAAAAAUACAGUUGGUUUUCCGGGUGCCAUAUUGUUAAAAUCCGAUAACUUACUUACAUUGAAUAAACGAAUGCGUUUUAUUGGUAACAGAUAUCAUUACAUCAACAGAGGAUUGAGCAUCA
B7: chr5:171862525:171862626:-|3pUTR|ENSG00000072803|msi1|FALSE|unique (ssRNA)
RNA: GGGAGUUCUACAGUCCGACGAUCGACAGUGCAUGGAAAGGACGUUGGCAUCCAAUUGGCACUCCUUCUCCCUUAUUCAAUAUUAGGUUUGAUUUGCCCUUCGCCAUUGUUUCCAAAGAUCAAGGAAUGUCAAUAACAUUUUAACAACAGAGGAUUGAGCAUCA
B8: chr7:56101660:56101848:-|3pUTR|ENSG00000106153|msi1|FALSE|unique (ssRNA)
RNA: GGGAGUUCUACAGUCCGACGAUCUGGAGAGAUGGAAAAUCAGCUCUCAUAACUAAGUUAAUUUAGUAUAAAAAUAGAAUUGAUAGUGAGGGUAUAAAGUGUAACCAUCAGUUAAACCUCUCCUGUCAUUCCUGGCUUCCUUGCCAACAGAGGAUUGAGCAUCA
B9: chr7:101137467:101137738:+|3pUTR|ENSG00000106366|msi1|FALSE|unique (ssRNA)
RNA: GGGAGUUCUACAGUCCGACGAUCGUUAAAAGAUGGUAAACCAGAUCUGUCUCCAAGACCUUGGCCUCUCCUUGGAGGACCUUUAGGUCAAACUCCCUAGUCUCCACCUGAGACCCUGGGAGAGAAGUUUGAAGCACAACUCCCCAACAGAGGAUUGAGCAUCA
B10: chr14:74942539:74942640:-|3pUTR|ENSG00000119630|msi1|total|mutant (ssRNA)
RNA: GGGAGUUCUACAGUCCGACGAUCGUGUAUUUAUUACCGUCACACUCUUCAGUGACUCCUGCUGGUACCUGCCCUCUAUUUAUCCGCCAACUGUUUCCCUGCUGAAUGCCUCGCUCCCUUCAAGACGAGGGGCAGGGAAGGACACAACAGAGGAUUGAGCAUCA
B11: chr1:151048051:151048152:+|CDS|ENSG00000143443|unk|FALSE|unique (ssRNA)
RNA: GGGAGUUCUACAGUCCGACGAUCGACCGCCUGGCUGGACCAGCGGCUGCCGAGCUCUUGGCCGCCACGGUGUCCACCGGCUUUAGCCGGUCGUCCGCCAUUAACGAGGAGGAUGGGUCUUCAGAAGAGGGGGUUGUGAUUAAUCAACAGAGGAUUGAGCAUCA
B12: chrX:65741840:65741941:+|3pUTR|ENSG00000147065|msi1|total|mutant (ssRNA)
RNA: GGGAGUUCUACAGUCCGACGAUCAAAUUGUUUUUGGAGGGGUUUAUGCUCAAUCCAUGUUCUAUUUCAGUGCCAAUAAAAUUCCGGAAGACUUCACAGUGACUCAAUCGUUCUUUGUGGUAUGAGUGGGCCGCUGUAAGAUAUCAACAGAGGAUUGAGCAUCA
B13: chr12:106067485:106067586:-|CDS|ENSG00000074590|msi1|FALSE|unique (ssRNA)
RNA: GGGAGUUCUACAGUCCGACGAUCCCUGAAGAAGCGAAGCAACAGCGAGCAUCGCUCUCACAGCACUGGCUUCAUUGAAGGUGUAGUUGGUCCUGCCUUACCCUCUACUUUCAAGAUGGAGCAGGACUUGUGCAGGACUGGCGUCAACAGAGGAUUGAGCAUCA
B14: chr4:168926953:168927063:+|3pUTR|ENSG00000129116|msi1_unk|FALSE|overlapping (ssRNA)
RNA: GGGAGUUCUACAGUCCGACGAUCCAAAAGAGUUUUCUAACAAGGUUAAUACCUUAGUUCUUAACAUUUUUUUUCUUUAUGUGUAGUGUUUUCAUGCUACCUUGGUAGGAAACUUAUUUACAAACCAUAUUAAAAGGCUAAUUUCAACAGAGGAUUGAGCAUCA
B15: chr4:185586528:185586629:-|3pUTR|ENSG00000154556|msi1|FALSE|unique (ssRNA)
RNA: GGGAGUUCUACAGUCCGACGAUCAUCCAUAUGAUAUGUUGUACAUUUUAUGGAAAUGUAAUAGAAUCUCACACAUUAUUUUAUAGAAAUAGAGUACAGAAGCAUCACAAGUAUUAAAGUUGGUUUUAGCAAGGAUUAGGAUUACAACAGAGGAUUGAGCAUCA
B16: ENSG00000136451:be:win_1601|3pUTR|ENSG00000136451|bound_else_gene|NA|bound_elsewhere_windowed (ssRNA)
RNA: GGGAGUUCUACAGUCCGACGAUCAAUAUUUACCAGCAACUUAACUUUUAGUUGAUUAAAGCAAAAAGUAAACCAUGAAAUUGGGAGAUUUUAUUACAUUAGUUAAUAAGAGUGUGGUAGCAUUUUUCUCCAAUUUGGCUGGGACAACAGAGGAUUGAGCAUCA
B17: chr12:98549714:98549829:+|3pUTR|ENSG00000120802|unk|FALSE|unique (ssRNA)
RNA: GGGAGUUCUACAGUCCGACGAUCGAAGAUGUAUAUUUAGACCAGCACACAAUUUUGAUUUCAAUUAGCCUUAUUCUAAUAUUUAGCUUUUAGAUCUUUCAUACACAUUUUCACGUACUUUGCAAUUGAGACCAGAAAGACUUGCAACAGAGGAUUGAGCAUCA
B18: chrX:131089436:131089558:+|3pUTR|ENSG00000147256|unk|FALSE|unique (ssRNA)
RNA: GGGAGUUCUACAGUCCGACGAUCGGGAAACCUCAAGUGUAGGUCUAAUUAGUGUUUCUGGGAUCCAAAGUUAGAGGAAAAUUUAGAUUUUAUUGCCUGGAUCUGCUUUAAAGACAAUUGGUGUUUACACCCUCUUGUCAGCAACAACAGAGGAUUGAGCAUCA
B19: chr12:7729382:7729740:-|three_prime_utr|ENSG00000198178|control|control|control (ssRNA)
RNA: GGGAGUUCUACAGUCCGACGAUCAUCUACAUAUAAAUGAAAUAUUCUCCCUGGAAAUGUGUUUGGGUUGGCAUCCACCGUUGUAGAAAGCUAAAUUGAUUUUUUAAUUUAUGUGUAAGUUUUGUACAAGGAAUGCCCCUAAAACAACAGAGGAUUGAGCAUCA
B20: chrX:131089436:131089558:+|3pUTR|ENSG00000147256|unk|total|mutant (ssRNA)
RNA: B18 RNA with U39C, A40C, U49C, A50C, U71C, A72C, U83C, A84C
B21: chr20:53567570:53567671:-|3pUTR|ENSG00000171940|unk|FALSE|unique (ssRNA)
RNA: GGGAGUUCUACAGUCCGACGAUCUCACAAGCUGAGCCAUAUGUACAUAAUCUAGAUUUUGUUUUCAUAGUUUUGCACUUUUAUAGCCUAUUUUUGAAGAUUAACACAUUUGCAAGAUGAUUGACUCAAUCUUUGCCUAAUCCACAACAGAGGAUUGAGCAUCA
B22: chr4:185586528:185586629:-|3pUTR|ENSG00000154556|msi1|total|mutant (ssRNA)
RNA: B15 RNA with U61C, A62C, U83C, A84C, U89C, A90C, U126C, A127C, U136C, A137C
B23: chr4:168926953:168927063:+|3pUTR|ENSG00000129116|msi1_unk|total|mutant (ssRNA)
RNA: B14 RNA with U54C, A55C, U83C, A84C, U105C, A106C
B24: chr7:2728618:2728646:-|3pUTR|ENSG00000146535|msi1_unk|FALSE|overlapping (ssRNA)
RNA: GGGAGUUCUACAGUCCGACGAUCUUUAAUUUCACUGUUAAUCCUUAUUGUCUUUUUUAUUAAGAUGUUGGAAAAGCAGGAGGUAGUUGUGCCUCAAUUAUUGCAAAAAUGUAACAAUAAAGUUCCUCAAAAUAAGAUCUGUUCCAACAGAGGAUUGAGCAUCA
B25: chr12:98549714:98549829:+|3pUTR|ENSG00000120802|unk|total|mutant (ssRNA)
RNA: B17 RNA with U37C, A38C, U65C, A66C, U83C, A84C, U90C, A91C

molecular target: MSI1 full-length (mouse, UniProt Q61474 1-362); assay: nsRBNS (natural sequence RNA bind-n-seq); RBNS binding buffer (assumed for nsRBNS): 25 mM Tris pH 7.5, 150 mM KCl, 3 mM MgCl2, 0.01% Triton X-100, 500 ug/ml BSA, 20 U/ml SUPERase-In, 4 C; UNK is unkempt and MSI1 is Musashi-1; names of the RNAs are library labels; protein concentration not given here; high values mean tight binding
Sequence (Q61474 whole entry): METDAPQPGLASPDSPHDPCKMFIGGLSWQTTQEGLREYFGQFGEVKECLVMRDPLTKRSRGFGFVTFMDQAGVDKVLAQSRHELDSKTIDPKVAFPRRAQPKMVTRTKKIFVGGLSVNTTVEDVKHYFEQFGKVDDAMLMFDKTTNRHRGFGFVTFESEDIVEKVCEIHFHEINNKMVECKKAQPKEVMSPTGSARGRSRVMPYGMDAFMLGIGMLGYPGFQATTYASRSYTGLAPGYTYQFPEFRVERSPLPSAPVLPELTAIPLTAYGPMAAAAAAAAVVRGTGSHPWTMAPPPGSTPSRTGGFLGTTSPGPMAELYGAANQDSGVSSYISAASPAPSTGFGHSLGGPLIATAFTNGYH

Binder	binding signal [enrichment R]
B1	0.827
B2	0.417
B3	0.372
B4	1.24
B5	0.532
B6	0.389
B7	0.699
B8	5.86
B9	0.316
B10	0.338
B11	0.497
B12	0.205
B13	0.282
B14	20
B15	34.5
B16	1.37
B17	23.7
B18	20.8
B19	0.681
B20	0.224
B21	4.98
B22	0.725
B23	0.747
B24	0.334
B25	0.832
